Where “and” joins values, the source holds several entries; their conditions need not be identical. Equal entries are not always repeated. Hit rate of the full screen: of about 5,500 compounds, about 2,000 (36%) were called active. Roughly 18% stayed inconclusive and do not appear here. Cut-off read from the data, not from the text of the source: active = normalized growth mostly below about 0.91 (no sharp cut-off); inconclusive = no clear call, values can overlap the other calls; inactive = mostly above about 0.92. Some of the results follow.
Assay: chemical genetic growth profiling, strain panel (AID 1159580);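 note: tested at 20 µM; growth read once vehicle control cultures reached saturation at 30 °C; 1 = growth at the plate median or of vehicle wells; lower values mean less growth of the strain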
Details: S. cerevisiae deletion strains, growth OD

Measured: normalized growth

Cc1cccc(C)c1OCC(C)N (stereo not drawn)
inactive: locus YAL013W, strain DEP1, hits give low values 0.993 | locus YAL021C, strain ccr4, hits give low values 0.986 | locus YAL026C, strain drs2, hits give low values 1.01 | locus YAL030W, strain snc1, hits give low values 1 | locus YAL040C, strain CLN3, hits give low values 0.998 | locus YBL061C, strain skt5, hits give low values 1 | locus YBR009C, strain hhf1, hits give low values 1.01 | locus YBR021W, strain FUR4, hits give low values 0.997 | locus YBR023C, strain chs3, hits give low values 1 | locus YBR171W, strain sec66, hits give low values 1.02 | locus YBR229C, strain ROT2, hits give low values 0.998 | locus YBR231C, strain swc5, hits give low values 1.02 | locus YBR279W, strain paf1, hits give low values 1.01 | locus YCL011C, strain gbp2, hits give low values 1 | locus YCL016C, strain dcc1, hits give low values 1.01 | locus YCL029C, strain bik1, hits give low values 0.987 | locus YCL061C, strain MRC1 (second series), hits give low values 0.997 | locus YCL061C, strain MRC1, hits give low values 1.01 | locus YCL069W, strain vba3, hits give low values 1.01 | locus YCR088W, strain abp1, hits give low values 1 | locus YDL005C, strain med2, hits give low values 1.01 | locus YDL035C, strain GPR1, hits give low values 1 | locus YDL040C, strain nat1, hits give low values 1.01 | locus YDL074C, strain BRE1, hits give low values 1.05 | locus YDL101C, strain DUN1, hits give low values 1.02 | locus YDL134C, strain PPH21, hits give low values 0.983 | locus YDL185W, strain tfp1, hits give low values 0.95 | locus YDL192W, strain arf1, hits give low values 0.991 | locus YDR001C, strain nth1, hits give low values 1 | locus YDR069C, strain doa4, hits give low values 1.01 | locus YDR101C, strain arx1, hits give low values 0.996 | locus YDR137W, strain rgp1, hits give low values 1.01 | locus YDR159W, strain sac3, hits give low values 1.01 | locus YDR162C, strain NBP2, hits give low values 0.979 | locus YDR195W, strain ref2 0.998 | locus YDR297W, strain sur2, hits give low values 1.01 | locus YDR318W, strain mcm21, hits give low values 0.99 | locus YDR334W, strain swr1, hits give low values 1.01 | locus YDR335W, strain msn5, hits give low values 1.01 | locus YDR363W, strain ESC2, hits give low values 0.97 | locus YDR388W, hits give low values 1.01 | locus YDR392W, strain spt3, hits give low values 1.01 | locus YDR502C, strain sam2, hits give low values 1 | locus YEL003W, strain gim4, hits give low values 1.01 | locus YEL037C, strain rad23, hits give low values 0.992 | locus YEL061C, strain CIN8 (second series), hits give low values 1 | locus YEL061C, strain CIN8, hits give low values 0.991 | locus YER002W, strain NOP16, hits give low values 1.01 | locus YER015W, strain faa2, hits give low values 1.02 | locus YER016W, strain bim1, hits give low values 1.01 | locus YER110C, hits give low values 0.98 | locus YER111C, strain swi4, hits give low values 1.02 | locus YER155C, strain BEM2 (second series), hits give low values 1.02 | locus YER155C, strain BEM2, hits give low values 0.999 | locus YER167W, strain BCK2, hits give low values 1.01 | locus YFR010W, strain ubp6, hits give low values 1.02 | locus YGL078C, strain dbp3, hits give low values 0.977 | locus YGL086W, strain mad1, hits give low values 1.01 | locus YGL167C, strain pmr1, hits give low values 1 | locus YGL173C, strain kem1, hits give low values 1.02 | locus YGL227W, strain vid30, hits give low values 1.01 | locus YGL240W, strain doc1, hits give low values 1.02 | locus YGL248W, strain PDE1, hits give low values 1.01 | locus YGL253W, strain hxk2, hits give low values 1.01 | locus YGR135W, strain pre9, hits give low values 0.975 | locus YGR252W, strain gcn5, hits give low values 1.01 | locus YHR013C, strain ard1, hits give low values 1.01 | locus YHR027C, strain rpn1, hits give low values 1.01 | locus YHR030C, strain SLT2, hits give low values 0.977 and 0.988 | locus YHR079C, strain IRE1 (second series), hits give low values 0.983 | locus YHR079C, strain IRE1, hits give low values 0.994 | locus YHR094C, strain hxt1, hits give low values 0.999 | locus YHR129C, strain ARP1, hits give low values 0.999 | locus YHR142W, strain chs7, hits give low values 1 | locus YHR200W, strain rpn10, hits give low values 0.973 | locus YIL066C, strain RNR3, hits give low values 1.01 | locus YIL073C, strain SPO22, hits give low values 0.862 | locus YIL125W, strain kgd1, hits give low values 0.995 | locus YIR030C, strain dcg1, hits give low values 0.987 | locus YJL092W, strain hpr5, hits give low values 1.01 | locus YJL095W, strain BCK1 (second series), hits give low values 1 | locus YJL095W, strain BCK1, hits give low values 1.05 and 0.977 | locus YJL115W, strain asf1, hits give low values 1.01 | locus YJL129C, strain trk1, hits give low values 1.02 | locus YJL134W, strain LCB3, hits give low values 0.987 | locus YJL154C, strain vps35, hits give low values 1.01 | locus YJL164C, strain tpk1, hits give low values 1.01 | locus YJL166W, strain qcr8, hits give low values 1 | locus YJL168C, strain set2, hits give low values 0.997 | locus YJL187C, strain SWE1 (second series), hits give low values 1.01 | locus YJL187C, strain SWE1, hits give low values 1 | locus YJR043C, strain POL32, hits give low values 1 | locus YJR066W, strain TOR1, hits give low values 0.96
